Bioassay records: PubChem, National Center for Advancing Translational Sciences (NCATS)
The list is not random: actives were taken first. Their share in the collection is about 6.1%.
D3 ag = qHTS of D3 Dopamine Receptor Agonist: qHTS. max activation, %. 0.58% of 410,000 active. D3R DiscoveRx beta-arrestin cells, luminescence, 90 min. D(3) dopamine receptor (Homo sapiens), P35462; in the data active = max activation above about 30%; also: 0% is about no effect
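Agonist mode: compounds and dopamine controls were applied to plated cells for 90 min at 37 degrees C after an overnight attachment at 1500 cells/well. Luminescent read-out followed 30 - 60 minutes at room temperature with DiscoveRx detection reagent.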
D1 ag = Allosteric Agonists of the Human D1 Dopamine Receptor: qHTS. AID 504660, 2011. D(1A) dopamine receptor (Homo sapiens), P21728. HEK293 T-REx D1 cells, calcium flux, agonist mode. activation, % at 2 µM. 1% of 360,000 active; in the data active = activation above about 30%; also: 0% is about no effect
Target sequence (P21728 whole entry, looked up): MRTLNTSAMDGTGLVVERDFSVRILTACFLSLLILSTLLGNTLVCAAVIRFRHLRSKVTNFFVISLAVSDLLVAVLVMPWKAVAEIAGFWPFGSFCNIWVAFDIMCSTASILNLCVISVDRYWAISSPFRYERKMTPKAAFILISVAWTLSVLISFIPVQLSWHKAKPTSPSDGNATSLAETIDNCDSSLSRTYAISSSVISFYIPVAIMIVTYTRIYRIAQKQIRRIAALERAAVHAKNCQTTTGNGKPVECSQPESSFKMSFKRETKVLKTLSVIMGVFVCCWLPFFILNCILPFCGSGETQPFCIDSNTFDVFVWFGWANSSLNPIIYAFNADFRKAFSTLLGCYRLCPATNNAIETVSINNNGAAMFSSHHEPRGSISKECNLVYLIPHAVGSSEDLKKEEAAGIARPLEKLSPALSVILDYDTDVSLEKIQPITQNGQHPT
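Inducible HEK293 T-REx D1 cells, force-coupled to calcium signalling, were plated at 4000 cells/well with tetracycline and held overnight at 30 C. After no-wash calcium dye loading, compound-evoked calcium rise over 180 s flagged agonists.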
D1 antagonist = Antagonist of Human D 1 Dopamine Receptor: qHTS | HEK293 TREx D1 cells, calcium flux, dopamine EC80; hits give low values | activity change, negative = inhibition, % at 10 µM | 3.2% of 360,000 active | AID 504652, 2011; in the data active = activity change below about -30%; also: % is scaled to controls: 0 for no effect and ±100 for the full control effect
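HEK293 T-REx cells expressing inducible, force-coupled D1 receptor; no-wash Ca dye, 30–90 min RT. Cmpd → 180 s read at 1 Hz → EC80 DA → 180 s read.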
D1 potentiator = Potentiators of Human D1 Dopamine Receptor: qHTS. AID 504651, 2011. D(1A) dopamine receptor (Homo sapiens), P21728. HEK293 TREx D1 cells, calcium flux, dopamine EC20 potentiation. 0.036% of 360,000 active. potentiation, % at 10 µM; in the data active = potentiation above about 30%; also: 0% is about no effect
D3 antag = qHTS of D3 Dopamine Receptor Antagonist: qHTS. 2.5% of 360,000 active. max response, negative = inhibition, %. D(3) dopamine receptor (Homo sapiens), P35462. D3R cells, DiscoveRx beta-arrestin luminescence, antagonist mode; hits give low values. AID 652054, 2013; in the data active = max response below about -50%; inconclusive = no clear call, values can overlap the other calls; also: % is scaled to controls: 0 for no effect and ±100 for the full control effect
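Cells expressing the human receptor were seeded at 1500 cells/well, incubated overnight at 37 degrees C in 5% CO2, then exposed to library compounds with dopamine controls for 90 minutes at 37 degrees C before luminescent detection.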
* = called active by the depositor; ? = inconclusive; · = no result given; ! = repeats disagree.

SMILES	D3 ag	D1 ag	D1 antagonist	D1 potentiator	D3 antag
O=C(CSc1nnc(-c2ccc(O)cc2)o1)c1ccc(Br)cc1	1	39*	30	-2	·
COc1cccc(C(=O)N(Cc2ccccc2)Cc2cc3cc4c(cc3[nH]c2=O)OCCO4)c1	33*	0	-10	-5	32
O=C(NNC(=O)c1ccccc1C(F)(F)F)c1csc(N2CCOCC2)n1	0	1	-51*	-15	-11
CCC(C)(NC=O)C(=O)Nc1c(C)cccc1C (centres undefined)	5	2	3	-5	20
Cc1ccccc1C(=O)OCC(=O)Nc1cccc(S(=O)(=O)NC2=NCCC2)c1	1	·	·	·	-5
C[C@H](CO)N1C[C@H](C)[C@@H](CN(C)C(=O)Nc2ccc(C(F)(F)F)cc2)Oc2ccc(NS(=O)(=O)c3ccccc3)cc2C1=O	31*	·	·	·	18
CC(O)[C@@H]1NC(=O)[C@H](CCCCN)NC(=O)[C@@H](Cc2c[nH]c3ccccc23)NC(=O)[C@H](Cc2ccccc2)NC(=O)[C@@H](NC(=O)[C@H](N)Cc2ccccc2)CSSC[C@@H](C(=O)N[C@H](CO)[C@@H](C)O)NC1=O (some centres undefined)	1	·	·	·	·
O=C(CSc1cccc[n+]1[O-])NCC1CCCCC1	3	0	-69*	1	14
c1ccc(CNCCCNCCCCNCCCNCc2ccccc2)cc1	-2	·	·	·	22
O=C(O)CC1S/C(=N\N=C2CCCCCCC2)N(c2ccccc2)C1=O (centres undefined)	-5	0	13	5	2
O=C(NCCc1ccccc1)C1CCN(C2CCN(Cc3ccco3)CC2)CC1	-6	2	-35*	3	10
CN1CCN(Cc2nnc(-c3ccccc3)o2)CC1	3	1	8	-3	-5
Cc1nc2ccccc2n1C1CCN(CC(=O)NCc2ccc(F)cc2)CC1	-1	1	-43*	-1	-20
Cc1c(-c2nc(-c3ccccc3)no2)nnn1-c1ccc(F)c(Cl)c1	18	1	-6	0	·
CC(Nc1ccccc1CO)C(=O)Nc1cccc(Cl)c1Cl (centres undefined)	5	1	-61*	-5	3
CCC(=O)c1cc(F)ccc1OCC(=O)N1CCN(c2ccc(F)cc2)CC1	-3	7	-34*	-8	11
COc1cc(F)ccc1-c1csc(C(NC(C)=O)c2ccc(F)c(F)c2)n1 (centres undefined)	2	·	·	·	13
COc1ccc(-c2cc(C(=O)NCC3CCCCC3)[nH]n2)c(C)c1	-31	·	·	·	-79*
CS(=O)(=O)C1=NSC2=NC(=O)/C(=C\c3ccc(OC(=O)c4ccco4)cc3)C(=N)N21	·	0	-31*	-8	·
N#Cc1ccsc1NC(=O)c1cccc(-n2cnnn2)c1	-3	6	10	2	8
COC(=O)c1cc(Cl)c(N)cc1OC	-3	0	-4	-4	-11
COCCCNC(=O)C1CCN(c2nc3ccc(C)cc3[nH]2)CC1	3	2	-55*	-2	·
O=C(CCc1c[nH]c2ccccc12)N=Nc1c(O)[nH]c2ccccc12	9	0	-44*	-12	-5
O=c1oc2ccccc2c(NCc2ccccc2F)c1[N+](=O)[O-]	-1	7	-1	-4	-25
CCOc1ccc(N2C(=O)CC(C(C)c3ccccc3)C2=O)cc1 (centres undefined)	1	2	7	-2	10
SMILES	D3 ag	D1 ag	D1 antagonist	D1 potentiator	D3 antag
COC(=O)c1ccccc1NC(=O)Cn1cnc2cc(C)c(C)cc21	23	38*	-16	-4	15
Cn1c(N)c(C(=O)COC(=O)/C=C/c2ccc(F)cc2)c(=O)n(C)c1=O	0	9	-5	1	6
CCS(=O)(=O)c1ncc(Cl)c(C(=O)Nc2c(C(=O)Nc3cccc(C)c3)oc3ccccc23)n1	6	3	-8	0	·
COCc1cc(=O)[nH]c(/N=C(\N)Nc2ccccc2C)n1	1	1	11	-2	-7
C/C(=N\NC(N)=O)c1ccc(-n2ccnc2)cc1	-3	3	-44*	-1	-6
CC1=C(C)/C(=N\OS(=O)(=O)c2ccc(C)cc2)C=CC1=O	-3	3	-16	-3	-104*
N#Cc1ccc(-c2ccc(OCC(=O)NCC(=O)Nc3ccc(F)c(F)c3F)cc2)cc1	-1	8	-13	-2	-13
O=C(NCC1CCOCC1)c1ccc2nc(Cc3cccc(Cl)c3)oc2c1	-9	-1	-53*	-23	2
Cc1c(Cl)c([N+](=O)[O-])nn1CC(=O)N1CCN(C23CC4CC(CC(C4)C2)C3)CC1	-12	2	-7	·	-19
Cc1ccc(-c2c(C)n3c4c(=O)n(C)c(=O)n(C)c4nc3n2-c2cccc(O)c2)cc1	4	0	9	-3	·
CCC(C(=O)NCc1ccco1)n1nc(C)c2c(C)n(-c3ccc(C)cc3)nc2c1=O (centres undefined)	-6	-2	-5	-7	0
CCCCn1c(N)c(N(CC)C(=O)c2cccc(OC)c2)c(=O)[nH]c1=O	1	1	-31*	-4	-2
CCCCN(C)CC(O)Cn1cc(/C=C/C(=O)c2cccs2)c2ccccc21 (centres undefined)	-13	67*	-20	-8	-24
Cc1ccc([C@H]2C[C@@H](O)[C@H](n3cc(-c4ccc(F)cc4)nn3)CN2Cc2cccs2)cc1	-1	·	·	·	-3
CCOC(=O)C1(CCc2ccccc2)CCN(C(=O)C2CCOCC2)CC1	-3	0	10	8	-12
Cc1nc(SCCOc2ccc(F)cc2)c2ccccc2n1	1	34*	3	-11	8
CN(C(=O)CCCN1C(=O)c2ccccc2C1=O)C1CCCCC1	3	0	2	-7	-21
Cc1nn(-c2ccc(C(=O)N3CCN(S(=O)(=O)c4ccccc4C(F)(F)F)CC3)cc2)c(C)c1Cl	112*	2	-2	1	2
CSc1ccc(CN2CCC(C)(Oc3cccc(C#N)c3)C2)cc1 (centres undefined)	-6	·	·	·	?
O=C(Nc1ccc(Cl)cc1)N1CCC(CN2CCCCCC2)CC1	-13	1	-17	1	·
N#CC1=C(N)SC(N)=C(C#N)C1CCC1CCCCC1	·	43*	-27	-8	·
COCCn1c(SCC(=O)NNC(=O)c2cc(Cl)ccc2OC)nnc1-c1ccncc1	-28	0	-2	-5	-100*
COc1ccccc1Nc1nn2c(=O)c3ccc(C(=O)N4CCCCC4)cc3nc2s1	7	1	-43*!	-4	5
Cc1nn(CCc2nn[nH]n2)c2nc(-c3ccc(Br)cc3)cc(C(F)(F)F)c12	10	4	-36*	-2	13
COc1ccc(N(CC(=O)N2CCN(Cc3ccc4c(c3)OCO4)CC2)S(=O)(=O)c2ccc(F)cc2)cc1	-18	1	3	0	-51*
N[C@H](C(=O)O)[C@@H]1CC(Cl)=NO1	6	·	·	·	·
